Calls of active or inactive are those of the source.
experiment: probe aXIP binding to arrayed compounds – biochemical, NeuroSMM set, 635/667 nm fluorescence, primary screen (AID 1119); details: small-molecule microarray, higher = more signal, called active from +8 up or from −8 down;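 note: probe is the protein aXip251-270 applied at 1 µg/mL to compound-printed slides; binding of probe to printed compounds measured as 667 nm fluorescence plus signal to noise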

Composite Z-score, inactive:
COC(=O)C[C@H]1O[C@@H](CCc2ccccc2)[C@@H](C)[C@@H]1[Si](C)(C)c1ccc(OC)cc1 0.611
CC(=CC1CCCCC1)[C@@H](NC(=O)c1cccnc1)c1ccc(-c2ccccc2)cc1 -0.8
[N-]=[N+]=Nc1ccccc1C[C@]1(C(=O)NCC(O)CO)N=C(c2ccc(OCCCO)cc2)O[C@H]1c1ccccc1 (stereo not given in full) 0.102
COCC(=C=CC[C@H](O)c1cccc(OCCO)c1)CCO -0.0662
COC(=O)[C@H](Cc1ccccc1)N[C@H](/C=C/C1CC1)[C@@H](O)Cc1ccccc1 0.448
C=CCOC(=O)[C@H]1[C@@H]2C(=O)O[C@@H](c3ccccc3)[C@@H](c3ccccc3)N2[C@@H](c2ccc(OCCOC(=O)[C@@H]3C[C@@H]4C(=O)N5CCC[C@H]5C(=O)N4[C@@H]3c3cccc(OCCO)c3)cc2)[C@]12C(=O)Nc1ccc(I)cc12 0.686
COCC(=C=CC[C@@H](O)c1ccc(OCCO)cc1)C[C@@H](O)c1ccccn1 -0.628
COc1ccc([Si](C)(C)[C@@H]2[C@@H](CCO)O[C@]3(C(=O)N(Cc4cccc(N5CCOC5=O)c4)c4ccccc43)[C@H]2C)cc1 -0.295
[N-]=[N+]=Nc1ccccc1[C@H]1OC(c2ccc(OCCCO)cc2)=N[C@@]1(Cc1ccccc1)C(=O)N1CCOCC1 1.39
CN1C(=O)C2C=CC(C(O)C=Cc3ccc([N+](=O)[O-])cc3)N(Nc3ccccc3)C2C1=O (stereo not given) 0.268
C#CCOc1ccc(C[C@@H](C(=O)OC)N(CC#C)[C@@H](/C=C/C2CC2)[C@H](O)Cc2ccccc2)cc1 -0.423
O=C(NCc1ccccc1)[C@@H]1c2ccccc2C(=O)N(C2Cc3ccccc3C2)[C@H]1c1ccc(CO)cc1 0.0702
COC(=O)c1c2oc(c1C(=O)OC)C(=O)NC1(CCCCC1)c1cn(nn1)C[C@H](Cc1ccccc1)NC(=O)N[C@H](CO)CC2 0.992
CCCCCCc1nc(-c2ccc(-c3ccc(Cl)c(Cl)c3)o2)cc2c1[Si](C(C)C)(C(C)C)O[C@H]2c1ccccc1 1.35
COCCOC(=O)N1C(=O)[C@@]2(c3cc(C#CC4(O)CCCCCC4)ccc31)[C@H](C(=O)Nc1nc3ccccc3s1)[C@H]1C(=O)O[C@H](c3ccccc3)[C@H](c3ccccc3)N1[C@@H]2c1ccc(OCCO)cc1 -0.245
COC(=O)[C@@]1(Cc2ccc(OC)cc2)[C@H]2c3cc(C(=O)N4CCCC4)n(CCCNc4ncc(C(F)(F)F)cc4Cl)c3C[C@H]2CN1C(=O)c1ccccc1 -0.682
COC(=O)[C@@]1(Cc2ccc(OC)cc2)[C@H]2c3cc(C(=O)N4CCCC4)n(CCc4ccc(O)c(O)c4)c3C[C@H]2CN1C(=O)c1ccccc1 -0.2
Cc1c(NC(=O)/C(C#N)=C/c2cccc([N+](=O)[O-])c2)c(=O)n(-c2ccccc2)n1C -0.449
C[N+](C)(C)CCCC[C@@H]1NC(=O)[C@@H]2C[C@H](C(=O)NCCCCCCNC(=O)CS)[C@H](c3ccc(O)cc3)N2C1=O 0.0896
COC(=O)[C@@]1(Cc2ccccc2)[C@H]2c3cc(C(=O)N4CCCC4)n(Cc4ccc(O)c(OC)c4)c3C[C@H]2CN1C(=O)c1ccccc1 -0.0662
O=C1O[C@@H](c2ccccc2)[C@@H](c2ccccc2)N2[C@@H](c3ccccc3OCCO)[C@]3(C(=O)Nc4ccccc43)[C@@H](C(=O)O)[C@H]12 -0.0247
CCCNC(=O)[C@@H]1c2ccccc2C(=O)N(Cc2ccccc2OC)[C@H]1c1ccc(CO)cc1 -0.228
CC[C@@H]1C=C(C(=O)O)[C@H](c2ccc(C)cc2)N1S(=O)(=O)c1ccc(C)cc1 0.827
O=C1O[C@H](c2ccccc2)[C@H](c2ccccc2)N2[C@H]1[C@@H](C(=O)NC[C@H](O)c1ccccc1)[C@]1(C(=O)Nc3ccccc31)[C@H]2c1ccc(O)cc1 -0.35
Cc1ccc(S[C@]2(C(=O)NCC(C)C)CC(=O)N(Cc3cc(C(F)(F)F)cc(C(F)(F)F)c3)[C@@H]2c2ccc(CO)cc2)cc1 -0.0662
COCCOC(=O)N1C(=O)[C@@]2(c3cc(C#CC4=CCCCC4)ccc31)[C@H](c1ccc(OCCO)cc1)N1[C@H](c3ccccc3)[C@H](c3ccccc3)OC(=O)[C@H]1[C@@H]2C(=O)N1CCc2cc(OC)c(OC)cc2C1 0.111
COc1ccccc1CN1C(=O)c2ccccc2[C@@H](C(=O)NCc2ccccc2)[C@@H]1c1ccc(CO)cc1 -0.549
COCCOC(=O)N1C(=O)[C@@]2(c3ccccc31)[C@H](C(N)=O)[C@H]1C(=O)O[C@H](c3ccccc3)[C@H](c3ccccc3)N1[C@@H]2c1ccc(O)cc1 0.573
C=C(/C(=C/C[C@H](OC(C)=O)c1ccc(OCCO)cc1)c1cc(C(=O)OC)ccc1OC)C(C)C 0.218
COCCCNC(=O)[C@@]1(Sc2ccc(C)cc2)CC(=O)N(Cc2ccccc2Cl)[C@@H]1c1ccc(CO)cc1 -0.301
O=C(O)[C@H](Cc1ccccc1)n1cc(-c2ccccc2)nn1 0.52
CC(C)[Si](C#CCCCC#N)(Oc1ccccc1Br)C(C)C 0.147
C=CC1c2cc(O)c(OC)cc2CCN1Cc1cccc(OC(F)(F)F)c1 (stereo not given) 0.625
O=C1OCCC=C[C@H]2OC34C=CCN(Cn5nnc6ccccc65)C(=O)[C@H]3N(CCO)C(=O)[C@@H]4C12 (stereo not given in full) 0.6
CC(C)[Si](C#C[Si](C(C)C)(C(C)C)C(C)C)(O[C@H](C)c1cn(Cc2ccccc2)nn1)C(C)C -0.539

From PubChem BioAssay
